Our source for the AC50 and outcome values is PubChem BioAssay (EPA / NIEHS).

Where “and” joins values, the source holds several entries; their conditions need not be identical. Identical values can stand only once. Records with an inconclusive call do not appear. Calls of active or inactive are those of the source. Rule for the calls: active = hit-call score of the fitted dose curve at least 0.9, where 1 is the maximum; inconclusive = response in the unintended direction; inactive = score below 0.9.

Test [1] addresses Cellular tumor antigen p53 (Homo sapiens) (UniProt P04637). Kind of test: TOX21_p53_BLA_p2_ratio: Tox21 HCT-116 p53 Agonism Beta-lactamase Assay, Ratio, Phase 2 (AID 2283592). The essentials: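 Ratio endpoint: beta-lactamase cleavage of CCF4-AM, blue (460 nm) over green (530 nm). HCT116 reporter line; 16 h treatment, 37C; substrate 2 h RT.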
Test [2] can be described thus: TOX21_p53_BLA_p3_viability: Viability Assessment in the Tox21 HCT-116 p53 Agonism Beta-lactamase Assay, Phase 3 (AID 2283593).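 Note: cells exposed to compound for 16 h before reading.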 An outline of the steps: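 Cellular ATP was quantified by CellTiter-Glo luminescence, read after 30 min at room temperature. Beforehand, HCT116 cells (4000/well) received compound 5 h post-seeding, 217-fold diluted from DMSO, then incubated 16 h at 37C.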

Test [3] deals with Cellular tumor antigen p53 (Homo sapiens) (UniProt P04637). Kind of test: TOX21_p53_BLA_p3_ratio: Tox21 HCT-116 p53 Agonism Beta-lactamase Assay, Ratio, Phase 3 (AID 2283596). The essentials:
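Cells were seeded at 4000/well, rested 5 h at 37C, then dosed with DMSO compound solutions (217-fold dilution) for 16 h. CCF4-AM substrate was loaded for 2 h at room temperature, and the 460/530 nm emission ratio was fitted for gain of signal versus DMSO.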

Test [4] is described as follows: TOX21_p53_BLA_p4_viability: Viability Assessment in the Tox21 HCT-116 p53 Agonism Beta-lactamase Assay, Phase 4 (AID 2283597).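 Note: hits lower the luminescence signal meaning cytotoxicity.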 An outline of the steps: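 Cytotoxicity was inferred from loss of CellTiter-Glo luminescence. HCT116 cells had been dosed with compounds after 5 h plating, incubated 16 h at 37C and 5% CO2, and exposed to the CCF4-AM substrate for 2 h.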

The target of test [5] is Cellular tumor antigen p53 (Homo sapiens) (UniProt P04637). Kind of test: TOX21_p53_BLA_p5_ratio: Tox21 HCT-116 p53 Agonism Beta-lactamase Assay, Ratio, Phase 5 (AID 2283599). The essentials:
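Beta-lactamase reporter ratio (blue 460 nm over green 530 nm, 405 nm excitation) after 2 h CCF4-AM loading, in HCT-116 cells exposed 16 h at 37 C to compounds pinned at 217-fold dilution. Increases relative to DMSO baseline scored.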

Test [6] is described as follows: TOX21_p53_BLA_p5_viability: Viability Assessment in the Tox21 HCT-116 p53 Agonism Beta-lactamase Assay, Phase 5 (AID 2283600). The essentials:
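Luciferase-coupled ATP quantitation of cells treated for 16 h (37C, 5% CO2) with test chemicals delivered in DMSO via a 217-fold dilution; 4000 cells/well; reagent incubated 30 min at room temperature before luminescence reading.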

The target in test [7] is Cellular tumor antigen p53 (Homo sapiens) (UniProt P04637). Kind of test: TOX21_p53_BLA_p4_ratio: Tox21 HCT-116 p53 Agonism Beta-lactamase Assay, Ratio, Phase 4 (AID 2283601). An outline of the steps:
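Signal is the blue/green (460nm/530nm) ratio of cleaved versus uncleaved CCF4-AM substrate, read after 2 h substrate loading. Cells were HCT116 carrying the p53-responsive beta-lactamase reporter, dosed 16 h at 37C, 5% CO2; CellTiter-Glo measured in parallel.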

Test [8] is described as follows: Tanguay_ZF_120hpf_MORT_legacy: (Legacy) Oregon State University Tanguay Lab 120 Hour Post-fertilization zebrafish Assay for Mortality (AID 2283633).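 For AC50: fitted as increase in binary mortality versus DMSO negative control.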 An outline of the steps:
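Dechorionated Tropical 5D wild-type zebrafish embryos, one per well from 6 hpf, were statically exposed at 28C in the dark until 120 hpf (0.64% DMSO final). Mortality was scored as present/absent by brightfield microscopy, fitted positively versus DMSO.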

Test [9] is described as follows: ATG_XTT_Cytotoxicity: Cytotoxicity Assessment in the Attagene TRANS-FACTORIAL HepG2 Assay (AID 2283584).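 For AC50: cells exposed to compound for 24 h before reading; active means loss of viability signal versus DMSO baseline.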 The essentials: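 HepG2 human liver cells, transiently transfected with multiple GAL4-UAS reporter units, were dosed and read at 24 h by XTT as cell number. Loss of signal was fitted relative to DMSO negative control baseline.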
Test [10] can be described thus: TOX21_p53_BLA_p2_viability: Viability Assessment in the Tox21 HCT-116 p53 Agonism Beta-lactamase Assay, Phase 2 (AID 2283591).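 Note: compound exposure lasted 16 h at 37 °C; actives lower the ATP signal meaning cytotoxicity.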 An outline of the steps: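 Cytotoxicity readout: CellTiter-Glo ATP luminescence, 30 min at room temperature, after the beta-lactamase read. Cells were HCT116 exposed 16 h at 37C to compounds pin-transferred at 217-fold dilution from DMSO stocks.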

Usually AC50 stands for the midpoint of the concentration-response curve, whichever way the signal moves.

Sequence of Cellular tumor antigen p53 (Homo sapiens) (P04637 whole entry, looked up): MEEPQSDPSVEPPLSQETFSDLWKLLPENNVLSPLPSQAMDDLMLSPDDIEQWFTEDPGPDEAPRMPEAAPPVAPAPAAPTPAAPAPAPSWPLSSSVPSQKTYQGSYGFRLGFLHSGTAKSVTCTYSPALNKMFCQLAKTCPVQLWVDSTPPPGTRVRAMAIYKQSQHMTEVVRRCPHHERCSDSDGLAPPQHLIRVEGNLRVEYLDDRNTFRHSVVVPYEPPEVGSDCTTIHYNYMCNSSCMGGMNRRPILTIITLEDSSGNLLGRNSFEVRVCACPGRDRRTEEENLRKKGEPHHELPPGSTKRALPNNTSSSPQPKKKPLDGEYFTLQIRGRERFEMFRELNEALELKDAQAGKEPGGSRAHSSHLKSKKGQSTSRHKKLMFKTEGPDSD

Regarding `N#CSCSC#N`, the AC50 is 19 µM (active) and 15.5 µM (active) in test [1]; 60.7 µM (active) and 78.2 µM (active) in [2]; 14.9 µM (active) and 8.68 µM (active) in test [3]; 51.1 µM (active) and 61.9 µM (active) in [4]; 18.8 µM (active) and 15.9 µM (active) in test [5]; 66.3 µM (active) and 68.4 µM (active) in test [6]. The AC50 in [7] was 36.5 µM (active) and 18.1 µM (active); in [8] it was 34.6 µM (active).

In the case of `O=[N+]([O-])c1cc(C(F)(F)F)c(Cl)c([N+](=O)[O-])c1Nc1ncc(C(F)(F)F)cc1Cl`, the concentration at half-maximal activity (AC50) in [9] is 38.8 µM (active). The call in test [8] was inactive.

Take `CN(C)[C@@H]1C(=O)C(C(N)=O)=C(O)[C@@]2(O)C(=O)C3=C(O)c4c(O)cccc4[C@@](C)(O)[C@H]3[C@H](O)[C@@H]12`: the compound was classed as inactive in [9] and in test [8].

Take `CCc1cccc(C)c1N(C(=O)CCl)C(C)COC` (stereo not given): the compound was called inactive in test [9], in test [10], in test [1], in [2], in test [3] and in test [4]. In addition, the outcome in [5], in test [6], in [7] and in [8] was inactive.

Turning to `FC(F)C(F)(F)OCC(Cn1cncn1)c1ccc(Cl)cc1Cl` (stereo not given), the result in test [1], in test [2], in test [3], in test [5], in test [6] and in test [7] was inactive. For the same compound, the compound was classed as inactive in test [8]. Further, the AC50 in test [4] is 60.5 µM (active).

Take `CCCOCC(=Nc1ccc(Cl)cc1C(F)(F)F)n1ccnc1`: the compound was called inactive in test [9] and in [8]. Moreover, the AC50 in test [1] was 39.9 µM (active); in [2], 35.4 µM (active); in test [3], 68.1 µM (active); in [4] it was 24.9 µM (active); in [5] it was 48.5 µM (active); in test [6] it was 31.2 µM (active). Also, the AC50 in test [7] is 46.2 µM (active).

`Nc1nc(N)nc(NC2CC2)n1`: the result in test [1], in test [2], in [3], in [4], in test [5] and in [6] was inactive. The outcome in [7] and in test [8] was inactive.

For the compound `CCC(CC)Nc1c([N+](=O)[O-])cc(C)c(C)c1[N+](=O)[O-]`, the outcome in test [9], in test [1], in [2], in test [3], in [4] and in [5] was inactive. Besides, the call in [6], in test [7] and in [8] was inactive.

As for `Cc1ccn2nc(S(=O)(=O)Nc3c(F)cccc3F)nc2n1`, in test [8], the outcome was inactive.

Regarding `CNC(=O)Oc1cccc2c1OC(C)(C)O2`, the result in [1], in test [3], in [4], in test [5], in test [7] and in test [8] was inactive.

As to `COP(=O)(NC(C)=O)SC` (stereo not given), the outcome in test [1], in test [2], in test [3], in test [4], in [5] and in test [7] was inactive. Moreover, the result in test [8] was inactive.

`CC(Oc1cccc(Cl)c1)C(=O)O` (stereo not given): the result in test [1], in test [3], in test [4], in [5], in [6] and in [7] was inactive. Besides, the call in test [8] was inactive.

With `CCCSP(=O)(OCC)Oc1ccc(Br)cc1Cl` (stereo not given), the result in test [1], in [3], in [4], in [5], in [6] and in [7] was inactive. In test [8], the compound was called inactive.

On to `CCCCOC(=O)c1ccccc1C(=O)O`, for which the outcome in [1], in test [3], in test [4], in test [5], in test [6] and in test [8] was inactive.

Consider `C[N+]1(C)CCCCC1`, for which the result in test [1], in test [3], in test [5], in test [7] and in test [8] was inactive.

Consider `CSc1nc(NC(C)C)nc(NC(C)C)n1`, for which the outcome in [1], in test [3], in [6] and in [8] was inactive.

`Cc1nn(-c2cc(NS(C)(=O)=O)c(Cl)cc2Cl)c(=O)n1C(F)F`: the result in test [1], in test [3], in test [4], in test [6], in [7] and in test [8] was inactive.

Take `C=C(C)[C@H]1Cc2c(ccc3c2O[C@@H]2COc4cc(OC)c(OC)cc4[C@@H]2C3=O)O1`: the AC50 in test [8] is 0.347 µM (active).

`COP(=O)(OC)OC(Br)C(Cl)(Cl)Br` (stereo not given): in [8], the compound was classed as inactive.

Consider `CCc1cccc(CC)c1N(COC)C(=O)CCl`, for which, in test [8], the AC50 is 13.4 µM (active).

As to `CC(C)[C@H](C(=O)O[C@H](C#N)c1cccc(Oc2ccccc2)c1)c1ccc(Cl)cc1`, the result in [1], in [2], in [4], in test [5], in test [6] and in [7] was inactive. The compound was classed as inactive in test [8].

`CCOP(=S)(Oc1cnc(C(C)(C)C)nc1)OC(C)C` (stereo not given): the result in [1], in test [4], in [6], in [7] and in test [8] was inactive.

For the compound `CN(C)C(=O)Nc1cccc(C(F)(F)F)c1`, the result in test [1], in [3], in test [4], in test [5], in test [6] and in test [7] was inactive. For the same compound, in test [8], the compound was classed as inactive.

As to `CN1COCN(Cc2cnc(Cl)s2)C1=N[N+](=O)[O-]`, the outcome in test [1], in test [2], in test [5], in test [7] and in test [8] was inactive.

With `CCOP(=O)(SC(C)CC)N1CCSC1=O` (stereo not given), the call in [8] was inactive.

Take `CCC(=NOC/C=C/Cl)C1=C(O)CC(C2CCOCC2)CC1=O` (stereo not given): the outcome in [2], in [6], in test [7] and in [8] was inactive.

In the case of `CCOP(=S)(OCC)OC(Cl)C(Cl)(Cl)Cl` (stereo not given), the result in test [1], in test [2], in test [3], in [6], in test [7] and in test [8] was inactive.

Consider `CCCCOC(=O)[C@@H](C)Oc1ccc(Oc2ccc(C#N)cc2F)cc1`, for which the outcome in test [1], in [4], in [5], in test [7] and in [8] was inactive.

With `CCOC(=O)COc1cc(-c2nn(C)c(OC(F)F)c2Cl)c(F)cc1Cl`, the call in test [2], in test [3], in test [4], in [7] and in test [8] was inactive.

In the case of `CC(C1CC1)C(O)(Cn1cncn1)c1ccc(Cl)cc1` (stereo not given), the compound was called inactive in test [2], in test [3], in [4], in test [6], in [7] and in test [8].

As to `CCc1cnc(C2=NC(C)(C(C)C)C(=O)N2)c(C(=O)O)c1` (stereo not given), the compound was called inactive in [8].

`CCOP(=S)(OCC)SCCSCC`: the outcome in test [1], in [3], in test [4], in test [5], in [6] and in test [7] was inactive. Further, the compound was classed as inactive in test [8].

For the compound `CCOP(=O)(OCC)Oc1cc(C)nc(C(C)C)n1`, the outcome in test [1], in [2], in test [3], in test [5], in test [6] and in test [8] was inactive.

As to `O=C(O)c1cc(Oc2ccc(C(F)(F)F)cc2Cl)ccc1[N+](=O)[O-]`, in test [8], the call was inactive.

`CC(COc1ccc(Oc2ccccc2)cc1)Oc1ccccn1` (stereo not given): the result in [1], in test [4], in test [5], in test [7] and in [8] was inactive.

Consider `COc1cccc(C(=O)NN(C(=O)c2cc(C)cc(C)c2)C(C)(C)C)c1C`, for which the outcome in [1], in test [2], in test [6], in [7] and in test [8] was inactive.

Take `CCNc1nc(Cl)nc(NC(C)(C)C#N)n1`: the result in [2], in test [4], in [5], in test [7] and in test [8] was inactive.

Turning to `CCCCSP(=O)(SCCCC)SCCCC`, the outcome in [1], in test [3], in [4], in [5], in [6] and in test [7] was inactive. Moreover, the result in test [8] was inactive.

On to `CC1=NNC(=O)N(/N=C/c2cccnc2)C1`, for which the result in test [1], in [3], in test [4], in test [6], in test [7] and in [8] was inactive.

As to `COP(=O)(OC)SCn1c(=O)oc2cc(Cl)cnc21`, the result in test [1], in test [4], in test [6], in test [7] and in test [8] was inactive. The AC50 in test [3] was 49.1 µM (active); in test [5], 73.7 µM (active).

Consider `CNc1cnn(-c2cccc(C(F)(F)F)c2)c(=O)c1Cl`, for which the result in test [1], in test [2], in test [3], in [5] and in test [8] was inactive.

Consider `CCCOc1nn(C(=O)NS(=O)(=O)c2ccccc2C(=O)OC)c(=O)n1C`, for which the result in test [5], in test [7] and in test [8] was inactive.

Consider `CNC(=O)ON=C(C)SC`, for which the result in [6], in test [7] and in [8] was inactive.
